Experimental data taken from PubChem BioAssay (EPA / NIEHS).
The source made the active and inactive calls. Rule for the calls: active = hit-call score of the fitted dose curve at least 0.9, where 1 is the maximum; inactive = score below 0.9.

target: Heat shock factor protein 1 (Homo sapiens) (UniProt Q00613); experiment: ATG_HSE_CIS: Attagene CIS-FACTORIAL HepG2 Assay for human Heat Shock Transcription Factor 1 (HSE) (AID 2282953); settings: HepG2 HSE cis-reporter, Attagene RNA transcription; actives raise or lower the signal
Procedure: ATG_CIS is a cell-based, multiplexed-readout assay that uses HepG2, a human liver cell line, with measurements taken at 24 hours after chemical dosing in a 24-well plate.ATG_HSE_CIS is one of 52 assay component(s) measured or calculated from the ATG_CIS assay. It is designed to make measurements of mRNA induction, a form of inducible reporter, as detected with fluorescence intensity signals by Reverse transcription polymerase chain reaction (RT-PCR) and Capillary electrophoresis technology.Data from the assay component ATG_HSE_CIS was analyzed into 1 assay endpoint. This assay endpoint, ATG_HSE_CIS, was analyzed with bidirectional fitting relative to DMSO as the negative control and baseline of activity. Using a type of inducible reporter, measures of mRNA for gain or loss-of-signal activity can be used to understand the reporter gene at the transcription factor-level as they relate to the gene HSF1. Furthermore, this assay endpoint can be referred to as a primary readout, because this assay has produced multiple assay endpoints where this one serves a reporter gene function. To generalize the intended target to other relatable targets, this assay endpoint is annotated to the dna binding intended target family, where the subfamily is heat shock protein.
Human liver HepG2 cells are transiently transfected with multiple reporter transcription units (MRTUs) in 6-well plates using FuGene 6 reagent (Roche; 3 ml FuGene/1 mg DNA). The MRTU constructs are regulated by a cis-regulating element (promoter). […] A major difference between the CIS and TRANS system is that in CIS activities of endogenous TFs are measured, whereas the TRANS assay evaluates changes in activities of exogenous, chimeric NR-Gal4 proteins. […] At the end of 24 hour incubation, total RNA was isolated using TriZol reagent (Invitrogen). The isolated RNA is then reverse-transcribed using oligo(dT) primer and Mo-MLV reverse transcriptase (Invitrogen) with DNAse I (Ambion) treatment for 30 min. The one-tenth of the produced cDNA was amplified by PCR using Taq DNA polymerase (Invitrogen) and two reporter sequence-specific primers. The PCR products were fluorescently labeled by primer extension with 6-arboxyfluorescein (6-FAM) 5'-labeled reporter sequence-specific primer (2 min at 95 C, 20 s at 68 C and 10 min at 72 C) and these products were digested with 5U of HpaI (New England Biolabs) for 2h at 37 C. The fragments were purified using Qiaquick PCR columns (Qiagen), analyzed on an ABI 3130xL genetic analyzer (Applied Biosystems) with peak positions identified by using a set of X-rhodamine (ROX)-labeled MapMarker1000 molecular weight standards (BioVentures). The raw capillary electrophoresis data was processed using Attagraph software (Attagene).

Sequence of Heat shock factor protein 1 (Homo sapiens) (Q00613 whole entry, looked up): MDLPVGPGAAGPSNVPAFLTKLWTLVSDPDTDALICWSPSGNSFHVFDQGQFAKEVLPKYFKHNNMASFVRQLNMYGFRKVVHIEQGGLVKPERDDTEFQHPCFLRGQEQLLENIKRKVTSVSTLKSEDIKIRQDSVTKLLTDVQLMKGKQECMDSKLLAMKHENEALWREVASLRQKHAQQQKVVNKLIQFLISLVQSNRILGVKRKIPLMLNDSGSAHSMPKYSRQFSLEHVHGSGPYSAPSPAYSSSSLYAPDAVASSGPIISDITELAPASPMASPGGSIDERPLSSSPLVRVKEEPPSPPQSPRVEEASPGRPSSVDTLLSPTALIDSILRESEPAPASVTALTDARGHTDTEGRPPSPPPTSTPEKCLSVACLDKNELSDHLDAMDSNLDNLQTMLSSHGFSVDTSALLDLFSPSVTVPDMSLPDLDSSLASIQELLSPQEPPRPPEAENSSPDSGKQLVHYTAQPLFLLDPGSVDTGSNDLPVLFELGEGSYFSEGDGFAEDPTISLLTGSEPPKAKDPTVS

| Structure (SMILES) | outcome |
| --- | --- |
| CC(C)Cc1ccccc1 | inactive |
| O=C1OCc2ccccc21 | inactive |
| OC[C@@H](O)[C@H](O)[C@@H](O)[C@@H](O)CO | inactive |
| N#CCCCC(C#N)CCC#N (stereo not given) | inactive |
| [Cl][Dy]([Cl])[Cl] | inactive |
| CC(=O)c1ccc2ccccc2c1 | inactive |
| CN(C)C(=O)Nc1ccccc1 | inactive |
| C=C/C(C)=C/C/C=C(\C)CCC=C(C)C | inactive |
| C[C@]12CC[C@@H]3c4ccc(O)cc4CC[C@H]3[C@@H]1CC[C@@H]2O | inactive |
| ClCCOCCOCCCl | inactive |
| CC(C)=CC(=O)O | inactive |
| CCC=C(C)C=O | inactive |
| COc1ccc(C(C)=O)cc1 | inactive |
| C=C1CC[C@H]2O[C@]2(C)CC[C@@H]2[C@@H]1CC2(C)C | inactive |
| CCCCCCCCCCCCOCCOS(=O)(=O)O | inactive |
| CC(=O)Nc1cc(S(=O)(=O)O)cc2cc(S(=O)(=O)O)c(N=Nc3ccccc3)c(O)c12 | inactive |
| COc1ccc(OC)cc1 | inactive |
| CC1=CCC(C(C)C)=CC1 | inactive |
| C1=COCCC1 | inactive |
| CC(C)N(c1ccccc1)C(C)C | inactive |

| Structure (SMILES) | outcome |
| --- | --- |
| O=[N+]([O-])c1cc(N(CCO)CCO)ccc1NCCO | inactive |
| OC[C@H]1O[C@@H](O[C@H]2[C@H](O)[C@@H](O)[C@H](O)O[C@@H]2CO)[C@H](O)[C@@H](O)[C@H]1O | inactive |
| [O-]/[N+](=N\O)c1ccccc1 | inactive |
| C=C(C)C(=O)OCCN(C)C | inactive |
| CC/C=C\CCOC(C)OCC (stereo not given) | inactive |
| CC1=CCC(C(C)(C)O)CC1 (stereo not given) | inactive |
| CC(C)Cc1ccc(C(C)C(=O)O)cc1 (stereo not given) | inactive |
| CC(C)=CCCC(C)=CC(=O)O | inactive |
| S=c1[nH][nH]c(=S)s1 | inactive |
| O=c1cc[nH]cc1 | inactive |
| CCCCCCC(O)CCOC(C)=O (stereo not given) | inactive |
| CCCOC(=O)CC | inactive |
| CC1(C)CC(N)CC(C)(CN)C1 (stereo not given) | inactive |
| CC(C)(O)CCc1ccccc1 | inactive |
| C=C(C)C(=O)OCCC[Si](OC)(OC)OC | inactive |
| CC(C)N1C(=O)c2ccccc2C1=O | inactive |
| CCCCOCCOCCO | inactive |
| CC1=CC(O)CC(C)(C)C1 (stereo not given) | inactive |
| CCCO[Si](OCCC)(OCCC)OCCC | inactive |
| CCCC1CCC(=O)CC1 | inactive |
